Source: PubChem BioAssay (EPA / NIEHS)
Where “and” joins values, the source holds several entries; their conditions need not be identical. Identical values can stand only once. Some compounds were tested as several samples or in several runs, with calls that do not always agree. Calls of active or inactive are those of the source. How the source made its calls: active means hit-call score of the fitted dose curve at least 0.9, where 1 is the maximum; inactive means score below 0.9.

Assay: CCTE_Mundy_HCI_Cortical_Synap_Neur_Matur_NeuriteSpotCountPerNeuron: CCTE's Synaptogenesis and Neurite Maturation Assay in rat cortical cells for Neurite Spot Count per Neuron Count, Mundy Lab (AID 2284215)
Experimental: CCTE_Mundy_HCI_Cortical_Synap&Neurite_Matur is a multiplexed, cell-based-readout assay that uses rat primary cortical cells with measurements taken at 288.33 hours after chemical dosing in a microplate: 96-well plate.CCTE_Mundy_HCI_Cortical_Synap_Neur_Matur_NeuriteSpotCountPerNeuron is one of eight components of the CCTE_Mundy_HCI_Cortical_Synap&Neurite_Matur assay. It measures synaptogenesis and neurite maturation related to number of neurite-associated synapses (synaptophysin puncta) per neuron using High Content Imaging of fluorescently labelled markers.[…] Using a type of morphology reporter, loss -of-signal activity can be used to understand developmental effects.
Cells are plated onto 96 well plates and allowed 2 hr for attachment to the substrate. At days in vitro (DIV) 5, Cytosine Arabinoside (AraC) is added to arrest glial cell growth. Chemicals are dosed and a media change is performed at DIV 7 of differentiation and is continued through DIV 12 when the experiment is terminated. Cells are fixed with […] and Hoechst Dye. Cells are stained using Millipore Mouse anti-MAP2MAB3418 (1:800) and Millipore Rabbit anti-Synaptophysinsc-1750 (1:250) primary antibodies and Alexa Fluor-488 goat anti-mouse and AlexaFluor-546 goat anti-rabbit secondary antibodies to label neuronal cell nuclei, synapses and neurites. A Cellomics ArrayScan VTi HCS Reader is used for automated image acquisition and analysis of neurite outgrowth.

Row | Compound | outcome | AC50
1 | COP(=O)(NC(C)=O)SC (stereo not drawn) | inactive | –
2 | CCOP(=S)(Oc1cnc(C(C)(C)C)nc1)OC(C)C (stereo not drawn) | inactive | 16.2 µM (active)
3 | CCOC(=O)CC(SP(=O)(OC)OC)C(=O)OCC (stereo not drawn) | inactive | –
4 | O=[N+]([O-])c1cc(C(F)(F)F)c(Cl)c([N+](=O)[O-])c1Nc1ncc(C(F)(F)F)cc1Cl | – | 0.94 µM (active)
5 | CCOP(=O)(NC(C)C)Oc1ccc(SC)c(C)c1 (stereo not drawn) | inactive | –
6 | CCOP(=S)(OCC)OC(Cl)C(Cl)(Cl)Cl (stereo not drawn) | – | 83.9 µM (active) and 16.2 µM (active)
7 | CSC1=N[C@@](C)(c2ccccc2)C(=O)N1Nc1ccccc1 | inactive | –
8 | CCOP(=S)(OCC)Oc1ccc2c(C)c(Cl)c(=O)oc2c1 | inactive | –
9 | S=C1NCCN1 | inactive | –
10 | CCOP(=S)(OCC)SCCSCC | inactive | –
11 | CC(=NC#N)N(C)Cc1ccc(Cl)nc1 | inactive | –
12 | CCOP(=S)(OCC)Oc1cc(C)nc(C(C)C)n1 | inactive | –
13 | CCOP(=O)(SC(C)CC)N1CCSC1=O (stereo not drawn) | inactive | –
14 | CCCCSP(=O)(SCCCC)SCCCC | – | 66.3 µM (active) and 12.9 µM (active)
15 | CCCSP(=O)(OCC)Oc1ccc(Br)cc1Cl (stereo not drawn) | inactive | –
16 | CON=C(C(=O)OC)c1ccccc1CON=C(C)c1cccc(C(F)(F)F)c1 | – | 0.32 µM (active)
17 | CCOP(=O)(OCC)Oc1cc(C)nc(C(C)C)n1 | inactive | –
18 | CC(C)N(C(=O)SCC(Cl)=C(Cl)Cl)C(C)C | – | 23.6 µM (active)
19 | COP(=O)(OC)C(O)C(Cl)(Cl)Cl (stereo not drawn) | – | 50 µM (active)
20 | CN1COCN(Cc2cnc(Cl)s2)C1=N[N+](=O)[O-] | inactive | –
21 | CC1=NNC(=O)N(/N=C/c2cccnc2)C1 | inactive | –
22 | CC[C@H](C)[C@H]1O[C@]2(C=C[C@@H]1C)C[C@@H]1C[C@@H](C/C=C(\C)[C@@H](O[C@H]3C[C@H](OC)[C@@H](O[C@H]4C[C@H](OC)[C@@H](NC)[C@H](C)O4)[C@H](C)O3)[C@@H](C)/C=C/C=C3\CO[C@@H]4[C@H](O)C(C)=C[C@@H](C(=O)O1)[C@]34O)O2 | – | 441 nM (active) and 565 nM (active)
23 | CCOP(=S)(OCC)Oc1ccc([N+](=O)[O-])cc1 | – | 15 µM (active)
24 | C[N+]1(C)CCCCC1 | inactive | –
25 | COP(=O)(OC)OC(Br)C(Cl)(Cl)Br (stereo not drawn) | – | 50 µM (active) and 10.7 µM (active)
26 | CCCSP(=O)(OCC)SCCC | inactive | –
27 | CN(C)[C@@H]1C(=O)C(C(N)=O)=C(O)[C@@]2(O)C(=O)C3=C(O)c4c(O)cccc4[C@@](C)(O)[C@H]3[C@H](O)[C@@H]12 | – | 50 µM (active)
